53 molecules from PubChem BioAssay AID624296 (National Center for Advancing Translational Sciences (NCATS), 2012) can be followed below.

Screen size: about 350,000 compounds; about 9,900 (2.8%) were called active. Roughly 15% stayed inconclusive and do not appear here. The sample as a whole holds a higher share of actives than the screen did. Values without a mark were called inactive. Calls follow the shape of the dose curve; as a rule, active = well fitted activation curve with a large enough effect; inconclusive = small, poorly fitted or top-dose-only effect; inactive = no such curve, though single readings can be large or run the other way.
Potency is read from the fitted curve at half-maximal effect.

The nature of the assay: A quantitative high throughput screen for small molecules that induce DNA re-replication in MCF 10a normal breast cells. Also: nearly all actives have a fitted effect of over 50% in size. As to activity, positive = re-replication: % of control where 0% means no effect. Conditions: MCF 10A DNA re-replication, Hoechst nuclear intensity, 48 h; series mostly up to 46.1 µM; activity, positive = re-replication: at the top concentration.
As for `COc1cc2ccccc2cc1C(=O)N(CCN(C)C)c1nc2c(F)cccc2s1`, the “activity, positive = re-replication” value was 9.27%. On to `O=C(Cc1csc(Nc2nc(=S)[nH]c3ccccc23)n1)NCCCN1CCN(c2cccc(Cl)c2)CC1`, for which the Potency is 14.6 µM (active). Regarding `CC(NC(=O)c1ccccc1)C(=O)Nc1ccccc1` (stereo not drawn), the “activity, positive = re-replication” value is -2.99%. Regarding `COc1ccccc1C(=O)NCC(=O)OCC(=O)NNC(=O)c1ccc(Br)cc1`, the “activity, positive = re-replication” value was -1.96%. Still for that read-out and setting: the result for `CC[C@]1(C(=O)OC)[C@H]2C(=O)N(C)C(=O)[C@H]2[C@H]2CN(C)C(=NCc3ccccc3)N21` reads -7.09%; that for `NC(=S)N/N=C/c1ccc([N+](=O)[O-])cc1`, -0.441%. On the same count and under the same terms, the result for `CN1CCN(S(=O)(=O)c2ccc(N3CCN(c4ccccc4O)CC3)c([N+](=O)[O-])c2)CC1` reads 2.95%; that for `CN(C)c1ccc(CSc2ccccc2)cc1`, 0.453%. As to `O=C(NCc1ccc2c(c1)OCO2)c1cc([N+](=O)[O-])ccc1N1CCOCC1`, the Potency is 5.8 µM (active).

As to `CC1Cc2ccccc2N1S(=O)(=O)c1cccc(C(=O)OCC(=O)N2CCOCC2)c1` (stereo not drawn), the “activity, positive = re-replication” value is -9.4%. Take `O=C(O)/C=C/c1ccc2c(c1)OCCO2`: the “activity, positive = re-replication” value is 13.8%. Still for that read-out and setting: the figure for `O=C(c1ccc(Oc2ccc(Cl)cc2)c([N+](=O)[O-])c1)N1CCCC1` is 6.4%. As to `Cc1cccc(C)c1NC(=O)COC(=O)c1c(C)nn(-c2ccccc2)c1C`, the “activity, positive = re-replication” value was -7.91%. On the same count and under the same terms, the figure for `O=C(NNC(=O)C1CCCC1)c1ccc(F)cc1` is -0.515%. For the molecule `CC(Oc1ccc2c(-c3ccccc3)cc(=O)oc2c1)C(=O)NC(Cc1c[nH]c2ccccc12)C(=O)O` (stereo not drawn), the “activity, positive = re-replication” value was -19.5%. Turning to `CCOc1ccccc1NC(=O)CCc1ccc(C)o1`, the “activity, positive = re-replication” value is -0.239%. With `CC(C)(C)Nc1c(-c2cccs2)nc2ccccn12`, the “activity, positive = re-replication” value is 2.19%. Turning to `O=C1CSc2ccc(C(=O)NCc3ccccn3)cc2N1`, the “activity, positive = re-replication” value was -5.56%. With `N#Cc1ccccc1S(=O)(=O)N1CCN(Cc2c(O)ccc3ccccc23)CC1`, the “activity, positive = re-replication” value was 0.162%. On the same count and under the same terms, the figure for `CCN=C1SC(CC(=O)Nc2ccc(C)cc2)C(=O)N1CC` (stereo not drawn) is -7.16%; for `COc1cc(/C=C/C(=O)OCC(=O)NC2CC2)cc(OC)c1OC` it is -2.1%; for `Cc1cc(Nc2ccc(Cl)cc2)nc(N2CCOCC2)n1` it is 4.08%. With `O=S(=O)(O)c1cc2onnc2c2ccccc12`, the “activity, positive = re-replication” value is -6.01%. Consider `CCOC(=O)C1=C(CN2CCc3ccccc32)NC(=O)NC1c1ccc(Cl)cc1` (stereo not drawn), for which the Potency was 14.6 µM (active). `Cc1nc(N)sc1-c1ccccc1`: the “activity, positive = re-replication” value is -9.51%.

Take `CCCN1CCn2c3c(c4cc(Br)ccc42)CCCC31` (stereo not drawn): the Potency is 23.1 µM (active).

For `Cn1c2ccccc2c(=O)c2c(O)cccc21`, the “activity, positive = re-replication” value was 0.882%. Same read-out and setting: the figure for `CCOc1ccc(CCNC(=O)COC(=O)C2CCN(S(=O)(=O)c3ccccc3)CC2)cc1OCC` is -3.91%; for `CCOC(=O)C1(Cc2cccc(OC)c2)CCN(C(C)COC)CC1` (stereo not drawn) it is 11.2%.

`CC(C)CCN1CCN=C1N(C)C`: the “activity, positive = re-replication” value is -20.8%.

Regarding `COc1ccc(OC)c(C(=O)c2ccc(Cl)cc2)c1`, the “activity, positive = re-replication” value was -1.75%.

As for `Cc1cc(C)c2c(=O)[nH]c(SCC(=O)Nc3ccc(Br)cc3)nc2n1`, the Potency is 11.6 µM (active).

In the case of `O=C(Nc1ccc2oc(-c3ccc4ccccc4c3)nc2c1)c1cccs1`, the Potency is 5.17 µM (active). Consider `Cc1ccc(S(=O)(=O)C2(S(=O)(=O)c3ccc(C)cc3)CCCC2)cc1`, for which the Potency is 8.2 µM (active).

Turning to `O=C(COC(=O)c1cc[n+]([O-])cc1)Nc1ccc(Cl)c(C(F)(F)F)c1`, the “activity, positive = re-replication” value was 23.8%. The same measure, in the same setting: the figure for `O=C(NCCN1CCOCC1)/C(=C/c1ccc(F)cc1)NC(=O)c1ccccc1` is -3.22%. Still for that read-out and setting: the result for `O=C1c2ccccc2C(=O)N1CCCCCCN1C(=O)c2ccccc2C1=O` reads -5.68%.

With `Cc1ccc(Cn2c(=N)c(S(=O)(=O)c3ccc(C)cc3)cc3c(=O)n4ccccc4nc32)cc1`, the Potency was 5.8 µM (active). On to `CSCCC(NC(=O)COc1ccccc1)C(=O)N(C)CC(=O)Nc1ccc(C)cc1` (stereo not drawn), for which the “activity, positive = re-replication” value is 1.63%. Regarding `CN(C)S(=O)(=O)c1ccc(C(=O)NCC2(N3CCOCC3)CCCCC2)cc1`, the “activity, positive = re-replication” value was 19.4%. On to `CCC(=O)Nc1ccc(C(=O)Nc2ccc3c(c2)C(=O)N(CC2CCCO2)C3=O)cc1` (stereo not drawn), for which the “activity, positive = re-replication” value was 3.25%. For `CCOC(=O)Cc1csc(SCC(=O)Nc2ccc(C)cc2F)n1`, the “activity, positive = re-replication” value was 2.76%.

As to `CC(=O)NC1=NN(C(C)=O)C(C)(c2ccc(C)cc2)S1` (stereo not drawn), the “activity, positive = re-replication” value was 0.0102%. On the same count and under the same terms, the figure for `CN(C(=O)CSc1nnc(-c2ccc3c(c2)OCO3)o1)C1CCS(=O)(=O)C1` (stereo not drawn) is -9.07%; for `Cc1ccc2c(CN3CCN(S(=O)(=O)c4ccccc4C(F)(F)F)CC3)cc(=O)oc2c1` it is 0.766%; for `CC(CN1CCOCC1)OC(=O)c1ccc(Cl)cc1Cl` (stereo not drawn) it is 0.31%. For `COc1ccc2nc(Nc3nc(-c4ccncc4)cs3)sc2c1`, the “activity, positive = re-replication” value is 7.45%. Still for that read-out and setting: the figure for `Cc1cccc(Nc2nnc(SCC(=O)c3c(N)n(C4CC4)c(=O)[nH]c3=O)s2)c1C` is 3.57%. `O=C(c1snnc1-c1ccccc1)N1CCOCC1`: the Potency was 0.651 µM (active). `Cc1nn(-c2ccccc2)c(Cl)c1C(=O)Nc1ccccc1`: the “activity, positive = re-replication” value is 0.187%. On the same count and under the same terms, the figure for `O=C1CC(c2ccccc2)C(c2ccccc2)=NN1` (stereo not drawn) is -1.02%. Regarding `O=C(Nc1ccccc1)c1ccc(NC(=O)c2cccs2)cc1`, the “activity, positive = re-replication” value was 1.8%.

`N#Cc1ccccc1NC(=O)COc1c(Br)cc(Br)c2cccnc12`: the Potency was 25.9 µM (active).
